Screening data as filed in PubChem.
A selection: hits, their analogues and other compounds. The true share with any hit is near 3.2%.
MEKK3 PB1 HTS – MEKK3-MEK5 PB1 interaction, increase or decrease. AID 1529. binding response (% of control), % at 10 µM. bead-based flow cytometry, Alexa488-MEK5 binding to MEKK3; actives lie on both sides; 0 = blocked by unlabeled MEK5, 100 = vehicle. 290,000 compounds, 1.4% hits;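 active = binding response more than 3 SD above or below the average of its plate-row segment, actives on both sides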;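 also: Alexa488 bead fluorescence after subtracting the streptavidin-only scavenger bead signal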
MEKK2 WT-MEK5 – raises or lowers MEK5 binding to wildtype human MEKK2 PB1 domain. Q9Y2U5. bead flow cytometry, Alexa488-MEK5 binding to MEKK2 WT; actives lie on both sides. binding response (% of control), % at 10 µM. 290,000 compounds, 1.1% hits. AID 1531; in the data active = binding response below about 67% or above about 130%
SKN-1 inh – blocks SKN-1 activity in C. elegans | AID 624304 | inhibition, % at 21.8 µM | C. elegans VP596 Pgst-4::GFP/RFP ratio, acrylamide-induced, 24 h | 360,000 compounds, 0.49% hits;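 active = interference check ratio from 0.5 to 1.5 plus GFP to RFP signal ratio inhibition reaching or exceeding a fixed threshold, cut at about 30% in these data, passing the limit was not always enough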
MEKK2mut PB1 HTS – signal of MEK5 binding to mutant human MEKK2 PB1 domain; bead flow cytometry, Alexa488-MEK5 binding to MEKK2 mutant; percent response, % at 10 µM; 290,000 compounds, 0.35% hits; AID 1530; in the data active = percent response above about 24%, passing the limit was not always enough
NRP1-CendR mod – modulators of CendR peptide binding to human neuropilin-1. FAM-RPARPAR peptide binding to NRP-1, fluorescence polarization. inhibition, % at 25 µM. 360,000 compounds, 0.85% hits. AID 602438;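 active = inhibition or corrected inhibition above about 18%, plus a signal ratio from 0.5 to 1.5, limit read from the data, passing the limit was not always enough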
Target sequence (O14786 whole entry, looked up): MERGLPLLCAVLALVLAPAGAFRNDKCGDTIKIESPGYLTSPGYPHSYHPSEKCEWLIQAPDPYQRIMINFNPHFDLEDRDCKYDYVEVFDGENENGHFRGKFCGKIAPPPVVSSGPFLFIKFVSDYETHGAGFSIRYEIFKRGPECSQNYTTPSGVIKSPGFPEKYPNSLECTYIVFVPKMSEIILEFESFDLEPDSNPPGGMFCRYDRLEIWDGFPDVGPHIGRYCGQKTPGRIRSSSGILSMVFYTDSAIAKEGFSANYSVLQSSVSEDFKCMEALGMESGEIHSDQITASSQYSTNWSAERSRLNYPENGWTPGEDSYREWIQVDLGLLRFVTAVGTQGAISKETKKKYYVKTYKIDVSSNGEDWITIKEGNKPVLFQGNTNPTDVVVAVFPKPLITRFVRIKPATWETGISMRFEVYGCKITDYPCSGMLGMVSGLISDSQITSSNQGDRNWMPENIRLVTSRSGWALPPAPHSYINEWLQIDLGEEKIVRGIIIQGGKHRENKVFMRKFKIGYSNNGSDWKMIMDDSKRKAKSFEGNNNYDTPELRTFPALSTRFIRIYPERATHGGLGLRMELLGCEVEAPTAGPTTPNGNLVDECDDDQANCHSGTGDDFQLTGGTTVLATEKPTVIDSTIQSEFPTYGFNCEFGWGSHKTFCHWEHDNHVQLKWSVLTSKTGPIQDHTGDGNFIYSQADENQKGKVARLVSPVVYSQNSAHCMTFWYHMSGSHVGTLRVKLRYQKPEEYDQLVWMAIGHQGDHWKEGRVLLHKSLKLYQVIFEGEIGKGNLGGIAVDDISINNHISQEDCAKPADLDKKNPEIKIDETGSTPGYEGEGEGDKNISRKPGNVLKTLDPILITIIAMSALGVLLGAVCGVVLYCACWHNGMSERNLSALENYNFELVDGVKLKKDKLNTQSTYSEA
A number is an active result; - = inactive; . = no result given; [ ] = dose if it differs, or a comment.

SMILES | MEKK3 PB1 HTS | MEKK2 WT-MEK5 | SKN-1 inh | MEKK2mut PB1 HTS | NRP1-CendR mod
COCCN1C=C2C(=O)C(C)(OC(=O)CCC(=O)OC)C(=O)C=C2C=C1C1CC1 (stereo not drawn) | - | - | - | - | 29
CCOC(=O)c1cnc(-n2nc(C)cc2C)nc1Nc1ccc(OC)cc1 | - | - | - | - | 30.3
O=C(Nc1ccc(F)c(Cl)c1)c1cncs1 | - | - | - | - | -
CC1(C)OC(=O)C2=C(C[C@@H](C3CCCCC3)O[C@H]2c2ccccc2)O1 | . | . | - | . | -
CCCCN(C=O)c1c(CC)nc2ccc(C(=O)N3CCN(c4ccccc4)CC3)cn12 | . | . | - | . | -
COc1ccccc1C(CNC(=O)c1ccc(C)c(S(=O)(=O)N2CCCCC2)c1)N1CCCC1 (stereo not drawn) | . | . | - | . | -
CCCCCOc1ccc(Br)cc1CSC(=N)N | - | - | - | - | 35
O=C(NC(=S)Nc1ccc(CN2CCCCC2)cc1)c1cc2ccccc2o1 | - | - | 73 | - | -
Cc1cccc(CSc2nnc(-c3cnccn3)n2C)c1 | - | - | - | - | 37.8
Cc1ccc(/C=C2/Sc3ccc(C(=O)NCCN4CCOCC4)cc3NC2=O)cc1 | - | - | - | - | -
CC(C)OP(=O)(c1ccc(N(C)C)cc1)C(Nc1ccccc1)c1ccccc1 (stereo not drawn) | - | - | - | - | 31
COc1ccc(NC(=O)NC(C)(C(F)(F)F)C(F)(F)F)cc1 | - | - | - | - | -
COCCCn1c(O)c(/C=C2\N=C(C#N)C(=Nc3ccc(C)cc3)O2)sc1=S | - | 33[inhibitor] | - | - | -
c1cc(N2CCCC2)ccc1C(c1nnnn1C1CCCCC1)N1CCOCC1 (stereo not drawn) | - | -5.0 | - | - | -
Cc1ccc(C(=O)CNc2ccc(C)c(Cl)c2)cc1 | - | - | - | - | 30
Cc1csc(NC(=O)C2(C)CCN2C(=O)C(C)C)c1C#N (stereo not drawn) | . | . | - | . | -
C/C=C/c1cccc(-c2nc(C(=O)NC3CCC3)cc3c2[C@@H](CCO)N(S(=O)C(C)(C)C)C3)c1 (stereo partly drawn) | . | . | - | . | -
O=C(CSc1nc2ccc(Cl)cc2[nH]1)NCCc1ccccc1 | - | - | - | - | 28.4
COC(=O)C[C@H]1C=C[C@H](NC(=O)c2ccccn2)[C@@H](CO)O1 | . | . | - | . | -
COC(=O)C1=C(C)Nc2[nH]c(=S)[nH]c(=O)c2C1c1ccc(O)cc1 (stereo not drawn) | - | - | - | - | -
COC(=O)CCCC1=CC2=CC(=O)C(C)(OC(=O)CCc3ccccc3)C(=O)C2=CO1 (stereo not drawn) | - | - | 33 | - | -
COC(=O)C1=CN(c2ccc3c(c2)OCO3)C(N)=C(C#N)C1c1ccc(-c2ccccc2)cc1 (stereo not drawn) | . | . | - | . | -
O=C(/C=C/c1ccco1)Nc1ccc(CN2CCOCC2)cc1 | - | - | - | - | -
CCOC(=O)/C=C1\NC(=O)CS1 | - | - | - | - | 28.1
Cc1ccc(N2CCN(S(=O)(=O)N3CCCCCC3)CC2)cc1Cl | - | - | - | - | -
SMILES | MEKK3 PB1 HTS | MEKK2 WT-MEK5 | SKN-1 inh | MEKK2mut PB1 HTS | NRP1-CendR mod
CCCCCOc1ccc(C(=O)NCCC(=O)NCCCC(=O)OCC)cc1 | - | - | - | - | -
CCOc1ccc(NS(=O)(=O)c2ccc(OC)c(C)c2)cc1 | - | - | - | - | -
CCc1cc(CNC(=O)C2CCC(=O)N(Cc3cccc(F)c3)C2)on1 (stereo not drawn) | - | - | - | - | -
O=C(CNC(=O)C1CCCCC1)NC1=NCCS1 | - | - | - | - | -
O=C(C1CC1)N1N=C(c2ccc(Cl)cc2)CC1(O)C(F)(F)F (stereo not drawn) | - | - | - | - | 27
CC(C)n1cc(CN2CCCC(C(=O)Nc3cccc(-c4cc5ccccc5[nH]4)c3)C2)cn1 (stereo not drawn) | - | 180 | - | - | -
O=S(=O)(c1ccc(N2CCCC2)cc1)C(F)(F)F | - | - | 42 | - | -
COc1ccc2oc(C(=O)Nc3nc(C)cs3)c(C)c2c1 | . | . | - | . | -
COC(=O)c1cc(-c2ccc(Br)cc2)n[nH]1 | - | - | 36 | - | -
CCCCN(C(=O)c1c(CC)noc1C)c1c(N)n(CCC)c(=O)[nH]c1=O | . | . | - | . | -
CCN1CCCC1CNC(=O)c1ccc2c(c1)N(Cc1ccccc1F)C(=O)c1ccccc1S2(=O)=O (stereo not drawn) | - | - | - | - | -
COC(=O)[C@@]12C[C@@H](CC(=O)NCc3ccc(OC)c(OC)c3)C(=O)N(Cc3ccc4c(c3)OCO4)C1=CCC(C)(C)C2 | . | . | - | . | -
CCC(c1nnnn1-c1c(C)cccc1C)N1CCCN(Cc2ccc(F)cc2)CC1 (stereo not drawn) | . | . | - | . | -
O=C(COc1ccccc1O)N1CCN(C(=O)c2ccco2)CC1 | - | - | - | - | 32
O=C(/C=C/Sc1ccccc1)c1ccc(Cl)cc1 | - | - | 36 | - | -
S=C(NCCN1CCOCC1)Nc1cccc(Cl)c1 | - | - | - | - | -
COc1ccc(CCN(C)C(=O)c2c(C)nn(CC(C)C)c2Cl)cc1OC | 55.0[inhibitor] | 44.0[inhibitor] | - | - | -
O=[N+]([O-])c1ccc2cn(-c3ccccc3)nc2c1 | - | - | 56.8 | - | -
O=[N+]([O-])c1cccc(CON=Cc2ccccc2O)c1 | . | . | - | . | -
Clc1ccsc1-c1csc(-c2cccnc2)n1 | - | - | 42 | - | -
CCCN(CC1CC1)c1cc2c(c3c1ccn3C)C1CCC2O1 (stereo not drawn) | . | . | - | . | 22
O=C(NCC1CC1)c1ccc(-c2cn[nH]c2)c2ccoc12 | . | . | 35.0 | . | -
Cc1ccc(/C(N)=N/OC(=O)c2ccc(C)cc2Cl)cc1 | - | - | - | - | -
CCC(=O)N1CCCC(C)(C(=O)Nc2ccc3scnc3c2)C1 (stereo not drawn) | . | . | - | . | -
O=C(/C=C/Sc1ccccc1)c1ccccc1 | - | - | 81 | - | -
SMILES | MEKK3 PB1 HTS | MEKK2 WT-MEK5 | SKN-1 inh | MEKK2mut PB1 HTS | NRP1-CendR mod
S=c1[nH]nc(-c2ccco2)n1/N=C/c1c(Cl)cccc1Cl | - | - | 47 | - | -
CC(=O)c1cccc(-c2ccnc3c2CC(C(=O)Nc2cccc(Oc4ccccc4)c2)O3)c1 (stereo not drawn) | . | . | - | . | -
CCOC(=O)c1c2c(n(Cc3ccccc3)c1C)C(=O)C(=O)c1ccccc1-2 | . | . | - | . | 32
Cc1ccc2c(c1)N(CC(=O)NC(C)CCc1ccccc1)C(=O)c1cccnc1O2 (stereo not drawn) | - | - | - | - | -
OC[C@H]1O[C@@H](c2nc(-c3ccccc3Br)no2)[C@H](O)[C@@H](O)[C@H]1O | . | . | - | . | -
O=C(Nc1ccc(Cl)cc1)c1cc(S(=O)(=O)Nc2ccccn2)ccc1Cl | - | - | - | - | 24.5
Cc1nn(CCO)c(N)c1C1(O)C(=O)Nc2c(Cl)cc(Cl)cc21 (stereo not drawn) | - | - | - | - | 24
Clc1ccc(-n2cnnn2)cc1 | - | - | - | - | -
Brc1ccc2nc(-c3ccccc3)c(Cc3ccsc3)n2c1 | . | . | 38 | . | -
O=S(=O)(Nc1cccc(Cl)c1)c1cccc(-n2cnnn2)c1 | . | . | - | . | 20
